Screening results as filed in PubChem BioAssay.
Hits are enriched below; roughly 4.7% of the tested compounds scored in any of these assays.
EBI2 antag: blocks human EBI2 receptor beta-arrestin signaling; 0.81% of 360,000 active; EBI2 beta-arrestin recruitment, luminescence, 7a,25-OHC stimulated; P32249; AID 651636; inhibition, % at 5 µM; in the data active = inhibition above about 38%;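 note: enzyme fragment complementation signal reports receptor beta-arrestin coupling in cells; 0% = agonist plus DMSO wells and 100% = wells without agonist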
Target sequence (P32249 whole entry, looked up, the tested form may be a part): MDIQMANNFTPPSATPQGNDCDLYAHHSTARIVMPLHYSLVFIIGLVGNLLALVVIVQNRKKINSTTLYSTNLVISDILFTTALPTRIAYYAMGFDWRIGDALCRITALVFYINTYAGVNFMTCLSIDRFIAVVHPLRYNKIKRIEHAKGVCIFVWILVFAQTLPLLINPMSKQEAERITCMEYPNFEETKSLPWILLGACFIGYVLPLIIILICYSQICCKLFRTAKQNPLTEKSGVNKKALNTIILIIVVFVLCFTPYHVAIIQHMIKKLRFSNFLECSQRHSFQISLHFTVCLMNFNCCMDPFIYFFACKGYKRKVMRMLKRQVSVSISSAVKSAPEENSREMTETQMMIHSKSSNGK
TIM10 inh: TIM10 yeast growth inhibition; S. cerevisiae TIM10 strain growth, BacTiter-Glo luminescence, 24 h; inhibition, % at 10 µM; 1.4% of 330,000 active;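 active = inhibition of 40% or more at the single tested concentration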;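 note: wild-type TIM10 isogenic control strain grown at permissive 25 °C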
tim23-1 inh: growth inhibitors of tim23-1 mutant yeast | S. cerevisiae tim23-1 growth, BacTiter-Glo luminescence, 24 h | inhibition, % at 20 µM | 1.3% of 330,000 active | AID 463212;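 active = growth inhibition of the mutant yeast at or above 50%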;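 note: temperature-sensitive mutant grown at 25 °C; plate controls were DMSO-treated mutant yeast for no effect and medium wells lacking yeast for full effect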
PfHsp90 yeast 2: reduces growth (ATP signal) of yeast expressing P. falciparum Hsp90. 0.32% of 310,000 active. S. cerevisiae expressing PfHsp90, BacTiter-Glo ATP, 48 h; yeast lacking PDR1 and PDR3 efflux regulators. inhibition, % at 9.4 µM. AID 504621;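 active = every replicate shows inhibition above about 80%, whatever the replicate mean, limit read from the data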;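 note: 0% = DMSO neutral controls and 100% = 20 µM radicicol positive controls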
SKKanGAS inh: inhibitors of SKKanGAS S. pyogenes growth in kanamycin (SK-promoter or general growth effect); BacTiter-Glo, 6 h; inhibition, % at 7.5 µM; 1.3% of 300,000 active; AID 1662;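 active = mean replicate score, as percent of positive control median, at least 50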;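 note: strain carries kanamycin resistance gene driven by streptokinase promoter and grows in 40 µg/ml kanamycin; loss of luminescence reflects streptokinase promoter inhibition or plain growth inhibition; 0% = median of DMSO wells and 100% = positive control at its reference dose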
tim10-1 inh: tim10-1 yeast growth inhibition | inhibition, % at 20 µM | 2.2% of 330,000 active | S. cerevisiae tim10-1 ts strain growth, BacTiter-Glo, 24 h;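 active = inhibition of at least 40%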;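 note: mutant grown at 25 °C; 0% = DMSO wells with yeast and 100% = wells holding no yeast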
Numbers without * were called inactive; ? = inconclusive; . = not tested or not shown.

SMILES	EBI2 antag	TIM10 inh	tim23-1 inh	PfHsp90 yeast 2	SKKanGAS inh	tim10-1 inh
CCOc1ccc(N(C)c2ccc(/C=C3/SC(=S)NC3=O)cc2)cc1	11	9	-1	1	65*	0
COCCCNC(=O)c1c(N)n(-c2ccccc2)c2nc3ccccc3nc12	10	17	31	.	16	34
O=C(Nc1ccccc1Sc1ccccc1)c1ccccc1F	8	5	-11	15	61*	17
Cc1nc2c(C)cccn2c(=O)c1NC(=O)c1ccc2c(c1)OCO2	-1	0	15	-14	50*	4
O=C(CCn1cnc(-c2ccccc2)c1-c1ccccc1)N/N=C/c1ccccc1O	-4	22	17	-3	76*	39
O=C(CCC(=O)Nc1ccc(Br)cc1)N/N=C/c1ccccc1O	1	20	17	-18	83*	-2
O=S1(=O)N[C@H](Cc2ccccc2)COc2cc(N3CCSCC3)ccc21	-4	.	.	.	.	.
COc1ccc(NC(=O)c2csc(Cc3ccc(Cl)cc3)n2)cc1	17	20	22	26	19	7
Cn1cc(/C=N\O)nc2c(=O)n(-c3ccccc3)c(=O)nc1-2	-7	7	4	1	2	11
O=C(N/N=C/c1c(O)n(-c2ccccc2Cl)c(=O)c2ccccc12)c1cccnc1	4	.	.	-14	71*	.
CCCCCCCCN1CC(Cc2cc3ccccc3c3ccccc23)N(c2ccccc2)c2ccccc2C1=O (stereo not drawn)	-5	.	.	.	.	.
Cc1cccc(C)c1NC(=O)CN(C)CC(=O)Nc1sc2c(c1C(N)=O)CCC2	-4	6	11	-12	50*	-5
COC(=O)[C@]12CCCCC=C1N(Cc1cccc3ccccc13)C(=O)[C@H](CC(=O)NCCC(C)C)C2	5	.	.	.	.	.
O=C(Nc1cccc(C(F)(F)F)c1)c1ccco1	-3	16	14	.	-5	5
C=CCNC(=S)NNc1nc(Nc2ccccc2)nc(N2CCCCC2)n1	0	14	14	-16	8	35
C[C@@H]1CN([C@@H](C)CO)C(=O)CCCn2nncc2CO[C@H]1CN(C)S(=O)(=O)c1ccc(-n2cccn2)cc1	-6	.	.	.	.	.
CC(C)(C)OC(=O)[C@H](Cc1ccccc1)NC(=O)c1[nH]cnc1C(=O)Nc1ccc(Cl)cc1	-45	22	37	21	91*	26
O=C(N/N=C/c1ccccc1)c1cccc2ccccc12	-1	27	4	-17	2	11
Cc1ccc(OCCNc2ccc(C(F)(F)F)cc2[N+](=O)[O-])cc1	0	1	7	-38	-5	3
CCC(=O)N(CCC(Cc1ccccc1)c1ccc2c(c1)OCO2)Cc1ccccc1F (stereo not drawn)	41	25	4	-3	52*	18
CCOc1ccc(N=C2NC(=O)S/C2=C\c2ccc(Cl)cc2)cc1	0	-14	-3	-18	4	15
Cc1nc(N(C)Cc2ccccc2)c2nnn(Cc3ccccc3)c2n1	17	10	25	23	28	18
Cc1ccc(Nc2nc(N)c([N+](=O)[O-])c(NCc3ccco3)n2)cc1C	32	6	26	-34	60*	11
O=C(Cc1cccc2ccccc12)N/N=C/c1ccc2cccc(O)c2n1	-1	37	38	-13	71*	11
COc1cc(C(=O)N/N=C/c2ccc3c(c2)c2ccccc2n3C)ccc1O	4	-9	-7	-1	51*	-12
SMILES	EBI2 antag	TIM10 inh	tim23-1 inh	PfHsp90 yeast 2	SKKanGAS inh	tim10-1 inh
CO[C@H]1C=CO[C@@]2(C)Oc3c(C)c(O)c4c(O)c(c(C=NN5CCN(C)CC5)c(O)c4c3C2=O)NC(=O)C(C)=CC=C[C@H](C)[C@H](O)[C@@H](C)[C@@H](O)[C@@H](C)[C@H](OC(C)=O)[C@@H]1C	-8	16	20	-1	106*	34
CC1CC(C)CN(c2ncc3c(n2)CC(c2ccccc2Cl)CC3=O)C1 (stereo not drawn)	40	24	27	-4	63*	32
CCc1nnc(NC(=O)CCNC(=O)c2ccco2)s1	7	-17	5	-2	-1	1
CS(=O)(=O)N1CCN(C(=O)NC23CC4CC(CC(C4)C2)C3)CC1	-10	-2	-12	-2	-5	13
Cc1csc(NC(=O)c2c(O)c3c(n(CC(C)C)c2=O)CCCC3)n1	0	16	19	17	61*	12
CCc1ccc(CN(C)Cc2nc(-c3cccc(Cl)c3)no2)nc1	-18	14	28	-29	62*	25
CN(C)S(=O)(=O)c1ccc(C(=O)OCC(=O)N2CC3(C)CC2CC(C)(C)C3)cc1 (stereo not drawn)	-1	15	16	3	.	14
Oc1c(C=Nc2cccc3cccnc23)sc2ccccc12	.	15	16	.	94*	33
S=C(NCc1ccco1)Nc1ccc(Cl)cc1	-6	-5	14	-8	7	5
CCOC(=O)/C(=N\Nc1ccc(OC)cc1)c1csc(Nc2ccccc2)n1	12	34	37	-54	60*	23
COc1ccc2cc(C(=O)C3CCCN(Cc4cccc(C)n4)C3)ccc2c1 (stereo not drawn)	11	-3	43	2	79*	38
O=C(Cc1cccs1)NNC(=S)NC(=O)c1ccccc1	-5	-14	-43	-1	56*	19
COc1ccc(S(=O)(=O)Nc2cc(C(C)C)c(O)cc2C)cc1	6	7	3	-46	3	16
COc1ccc(/C=C(\C#N)C(=O)Nc2cccnc2)cc1	-1	14	8	45	3	7
CCOC(=O)c1cnn(-c2nc(-c3ccccc3F)cs2)c1C(F)(F)F	39	-1	16	.	52*	6
O=C(CN1CCCCCC1)Nc1ccccc1Cl	1	-5	-12	4	5	-16
COc1ccc(/C=C/C(=O)NC(=S)NNC(=O)c2cc(OC)c(OC)c(OC)c2)cc1	9	-7	3	17	101*	-6
CC1COC(=O)C(NNc2ccc(Cl)c(Cl)c2)=N1 (stereo not drawn)	8	30	29	?	1	-20
O=C1C=CC(=Nc2ccc3c(c2)C(=O)c2ccccc2-3)O1	3	.	.	.	.	.
C=CCn1c(SCc2c(C)noc2C)nc2sc3c(c2c1=O)CCCCC3	32	0	10	.	54*	19
O=Cc1cccn1-c1ncc(Br)cn1	1	4	10	-4	-8	3
CCOc1ccc(NC(=O)CC2C(=O)N(c3ccccc3)C(=O)N2CCc2cccs2)cc1 (stereo not drawn)	1	16	23	5	2	25
CC(C)C(=O)NC(c1cccs1)c1cc([N+](=O)[O-])c2cccnc2c1O (stereo not drawn)	-11	18	25	-90	77*	13
NC(=O)c1ccccc1N/C=C/C(=O)c1ccc(Cl)cc1	-11	-12	8	-38	1	17
O=C(CSC(=S)N1CCCCC1)Nc1nc(-c2ccccc2)c(-c2ccccc2)o1	12	-5	12	.	50*	17
